# Bioassay records from PubChem.
# MCF10A rereplic: A quantitative high throughput screen for small molecules that induce DNA re-replication in MCF 10a normal breast cells | MCF 10A DNA re-replication, Hoechst nuclear intensity, 48 h | Potency, µM (titrated, usually from 46.1 µM), most hits filed as activators | actives 2.9% (n = 350,000) | AID 624296, 2012; further: nearly all actives have a fitted effect of over 50% in size
# SW480 rerep: A quantitative high throughput screen for small molecules that induce DNA re-replication in SW480 colon adenocarcinoma cells; SW480 DNA re-replication, Hoechst DNA content imaging, 48 h; Potency, µM (series often up to 46.1 µM), usual class: activators; actives 1.8% (n = 340,000); further: nearly all actives have a fitted effect of over 55% in size
#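 Compounds, transferred as 23 nL by pin tool, were incubated with cells for 48 hr; DNA content per nucleus was then quantified by Hoechst staining and fluorescence plate imaging.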
# RORgamma inh: qHTS for inhibitors of ROR gamma transcriptional activity; Drosophila S2 Gal4-RORgamma UAS-luciferase reporter, 20 h; Potency, µM (titrated, usually from 53.6 µM), most hits filed as inhibitors; actives 5.4% (n = 310,000); further: nearly all actives have a fitted effect of over 60% in size
# Target sequence (P51450 whole entry, looked up, the tested form may be a part): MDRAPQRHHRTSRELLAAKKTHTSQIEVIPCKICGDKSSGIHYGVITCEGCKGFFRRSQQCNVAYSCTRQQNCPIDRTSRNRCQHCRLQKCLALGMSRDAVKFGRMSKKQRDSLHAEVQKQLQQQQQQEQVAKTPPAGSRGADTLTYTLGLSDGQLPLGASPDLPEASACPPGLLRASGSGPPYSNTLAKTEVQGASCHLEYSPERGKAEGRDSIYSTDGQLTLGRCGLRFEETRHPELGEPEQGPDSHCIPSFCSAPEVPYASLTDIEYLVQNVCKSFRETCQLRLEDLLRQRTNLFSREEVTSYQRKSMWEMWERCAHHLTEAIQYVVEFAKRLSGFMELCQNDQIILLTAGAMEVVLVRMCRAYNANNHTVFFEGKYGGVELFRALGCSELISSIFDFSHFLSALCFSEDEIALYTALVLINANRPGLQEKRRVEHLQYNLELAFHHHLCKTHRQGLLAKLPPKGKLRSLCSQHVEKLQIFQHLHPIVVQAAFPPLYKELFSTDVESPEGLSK
#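 Luciferase reporter read in Schneider cells carrying Gal4-RORγ (mouse) and UAS-Photinus luciferase; cells given compound 1 h before 700 uM copper sulfate induction, then incubated 20 h at ambient temperature.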
# VP16 counter: VP16 counterscreen qHTS for inhibitors of ROR gamma transcriptional activity | Potency, µM (highest dose often 53.6 µM), actives largely listed as inhibitors | actives 3.5% (n = 310,000) | Drosophila S2 Gal4-VP16 UAS-luciferase, luminescence, 20 h;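 further: Gal4-VP16 expression switched on by copper sulfate through the metallothionein promoter; nearly all actives have a fitted effect of over 50% in size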
# IL-1B inflam inh: qHTS for Inhibitors of Inflammasome Signaling: IL-1-beta AlphaLISA Primary Screen. THP-1 LPS/ATP IL-1B secretion, AlphaLISA, 16 h; active compounds read low. activity change, % at 57.5 µM. actives 4.7% (n = 360,000); in the data active means activity change below about -50%; inconclusive means mostly about -30% to -49%
#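 THP-1 cells pretreated 1 hr with compounds (up to 57.5 uM final), then stimulated with LPS (250 ng/mL final) plus ATP (1.25 mM final); secreted IL-1B measured by AlphaLISA after 16 hr, decreased signal indicating inhibition.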
# A number is an active result; n = inactive; u = inconclusive; x = no result given; [ ] = another dose, or the depositor's remark. Shown are actives, neighbours in structure and some others; about 11% of the full set was active somewhere. Unless noted, the call rests on the fitted dose curve; in most records, active means well fitted curve in the direction sought with a large enough effect; inconclusive means small, poorly fitted or top-dose-only effect, or another doubt; inactive means no such curve, though single readings can be large; an effect the other way counts as inactive or inconclusive.
SMILES,MCF10A rereplic,SW480 rerep,RORgamma inh,VP16 counter,IL-1B inflam inh
Cc1cccc(C)c1NC(=O)c1ccc(-c2ccc(Cl)cc2Cl)o1,n,u,n,n,n
COC(=O)c1ccc(Oc2ccc(C(C)(C)C)cc2)c([N+](=O)[O-])c1,n,u,u,n,n
Cc1ccc2c(CC(=O)Nc3ccc4nc(N5CCOCC5)sc4c3)coc2c1,x,x,x,x,n
Cc1[nH]nc(-c2ccc(O)c(C)c2O)c1Oc1ccccc1,n,n,u,u,n
O=C(CCCC(=O)c1ccccc1)Nc1ccc(O)cc1,n,u,n,u,n
COCCNC(=O)/C(C#N)=C/c1c(N2CCCCCC2)nc2c(C)cccn2c1=O,n,u,n,n,n
Cc1sc2ncnc(N3CCC(C(=O)NCC(=O)Nc4ccc(F)c(F)c4)CC3)c2c1C,u,n,n,n,-78.9
CN(C)CCCn1c(-c2ccccc2)nc(=S)c2c1CCCC2,n[0.0737 µM],3.3µM,n,n,n
CCOc1ccccc1Oc1cn[nH]c1-c1ccc(OCC(=O)NN)cc1O,n,n,n,n,n
C=CCS/C(N)=N\N=C\c1c(O)ccc2ccccc12,u,u,0.501µM,3.16µM,n
O=C(NCC1CCCO1)c1ccc([N+](=O)[O-])o1 (stereo not given),u,u,n,n,u
C[C@H]1CN=C(Nc2ccccc2)N1CCC1CCCC1,n,n,n,n,n
CCc1ccc(C(=O)/C=C/c2ccc([N+](=O)[O-])o2)cc1,8.9µM,n[9.22 µM],u,8.9µM,-112
Cc1sc2nc(CSc3ccccc3)nc(N3CCC(C(N)=O)CC3)c2c1C,u,n,n,n,-63
CC(=O)N1CCSc2ccc(S(=O)(=O)Nc3cccc(C)c3)cc21,n,n,u,n,n
CN(C(=O)Cn1nc(C(=O)O)c2ccccc2c1=O)C1(C#N)CCCCC1,n,u,x,x,n
O=C(NNC1=NS(=O)(=O)c2ccccc21)c1ccc([N+](=O)[O-])cc1,n,n,13µM,u,n
Cc1ccccc1-c1cc2nc(NCCOc3ccccc3Cl)n(C)c(=O)c2s1,x,x,x,x,n
CCOC(=O)c1sc2nc(CSc3ccccc3)nc(N3CCC(C(N)=O)CC3)c2c1C,u,n,n,n,-116
CCC1Oc2ccccc2N(CC(=O)NCC2CCCO2)C1=O (stereo not given),n,n,n,n,n
CCOc1ccc2c(c1)-c1c(ssc1=S)C(C)(C)N2C(=O)CSC1=NCCS1,n,u,3.2µM,n,-54
CCCOc1ccccc1/C=C(\C#N)C(=O)Nc1cccc(C)n1,n,n,n,n,n
CC(C)N1CCN(c2ccc(OCC3COC(Cn4cncn4)(c4ccc(Cl)cc4Cl)O3)cc2)CC1 (stereo not given),u,u,x,x,-53.0
Cc1ccc(S(=O)(=O)NNC(=S)NCCc2ccccc2)cc1,n,n,11µM,u,n
CCO[C@@H]1OC(C(=O)N2CCN(Cc3ccccc3)CC2)=C[C@H](c2ccc(C(F)(F)F)cc2)[C@H]1CCCO,n,u,u,n,-88
SMILES,MCF10A rereplic,SW480 rerep,RORgamma inh,VP16 counter,IL-1B inflam inh
COCC(C)(C)COS(N)(=O)=O,n,n,n,n,n
Cc1ccc(-n2cc(CNCCc3ncc(C)[nH]3)c(-c3ccc(F)cc3)n2)cc1,u,u,n,u,-82
CCOc1cc(C(=O)Nc2cnccn2)cc(OCC)c1OCC,u,u,n,n,n
CCn1c(=O)c(C(=O)Nc2nc3ccccc3[nH]2)c(O)c2ccccc21,9.2µM,u,11.2µM,8.91µM,n
O=C(/C=C/c1ccc([N+](=O)[O-])cc1)NCc1ccccn1,u,n,n,n,n
Nc1nc(-c2cc3ccccc3o2)cs1,u,n,n,n,-75.3
Cc1onc(-c2ccccc2)c1C(=O)NNC(=S)NC(=O)/C=C/c1cccs1,u,n,3.55µM,4.47µM,n
CC(NC=O)c1nc2ccccc2n1CCc1ccccc1 (stereo not given),n,n,n,n,n
O=C(CS(=O)(=O)c1ccccc1)NCc1ccc(Cl)cc1,n,n,n,n,n
CCn1c(SCc2ccccc2Cl)nc2nc3c(cc2c1=O)CCCC3,18.4µM,u,11.2µM,u,u
CCc1nnc(NC(=O)CCC(=O)Nc2ccccc2)s1,n,n,n,n,n
O=c1c2ccccc2nc(/C=C/c2ccc(Br)cc2)n1CCO,u,n,x,x,-83
C=CCC[C@@H](Cc1ccc(F)cc1)C(=O)OC[C@H](Cc1c[nH]c2ccccc12)NC(=O)[C@@H](CC=C)CC(=O)N[C@H](CO)Cc1ccccc1,n,3.66µM,x,x,n
Cc1ccc(S(=O)(=O)Oc2ccc(/C=N/N=C3/NC(=O)C(CC(=O)O)S3)cc2)cc1 (stereo not given),n,n,n,n,n
CCc1c(C(=O)NNC(=S)NCc2ccccc2)csc1C,n,n,6.3µM,n,n
COc1ccccc1CNCc1cc(OC)c(OC)cc1OC,n,n,n,n,n
Cc1ccccc1OCC(=O)Nc1cc(S(=O)(=O)N2CCOCC2)ccc1N1CCCC1,n,n,x,x,n
COc1ccc(C(NC(C)=O)c2cc(Cl)c3cccnc3c2O)cc1 (stereo not given),u,n,2µM,1.6µM,n
O=C(NC(=S)NC1CCCc2ccccc21)c1ccco1 (stereo not given),u,n,7.1µM,u,n
C=CC(C1=CC(=O)C(OC)=C(OC)C1=O)c1ccccc1 (stereo not given),x,x,14µM,7.1µM,x
Cc1cccc(-n2cc(-c3ccccc3)c3c(N4CCOCC4)ncnc32)c1,u,n,n,n,-66.9
CSCCCNC(=S)N1CCc2ccccc2C1,n,n,3.5µM,u,n
c1ccc2c(C[C@@H]3CNCCN3CCC34CC5CC(CC(C5)C3)C4)cccc2c1,n,n,x,x,n
Nc1nonc1N/N=C\c1ccccc1,n,n,n,n,n
C=C(C)COc1ccc(-c2ncncc2-c2ccc(Br)cc2)c(O)c1,u,n,n,n,n
SMILES,MCF10A rereplic,SW480 rerep,RORgamma inh,VP16 counter,IL-1B inflam inh
O=C(c1ccc(C(F)(F)F)cc1)C1CCCN(C(=O)c2cnccn2)C1 (stereo not given),n,n,n,n,n
O=C(/C=C/Nc1ccc(F)cc1F)c1cccs1,n,x,1.58µM,2.51µM,n
CCCCNc1c(-c2ccc(SC(C)CC)cc2)nc2cnccn12 (stereo not given),4.6µM,18µM,x,x,-72
C/C(=C\C(=O)c1ccc(Cl)s1)N(C)C,n,n,7.08µM,u,n
CC(C)(C)NNC(=S)Nc1ccc(S(=O)(=O)N2CCOCC2)cc1,n,n,5.62µM,u,n
O=[N+]([O-])c1ccc(O)c(Nc2ncnc3ccccc23)c1,n,n,u,u,n
Nc1nc2ccccc2cc1C(=O)NCc1ccc(-c2ccccc2)cc1,x,x,x,x,n
